Measurements reported in PubChem BioAssay (Tox21).
“And” between values parts separate entries of the source, which are not always exact repeats. Equal entries are not always repeated. Inconclusive results are not listed. The source made the active and inactive calls. The call rests on the fitted dose curve; in most records, active means well fitted curve in the direction sought with a large enough effect in the repeat runs; inconclusive means weak or mixed curves; inactive means no such curve, though single readings can be large; an effect the other way counts as inactive or inconclusive.

Experiments:
[1] = qHTS RealTime-Glo MT Cell Viability Assay in HEK293 cells - 16 hour (AID 1224872); further: top concentration of the series differs between compounds; nearly all actives have a fitted effect of over 50% in size
In short: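 Assay medium contained NanoLuc luciferase plus cell-permeant prosubstrate, added with HEK293 cells at 600 cells/well. After 5 h at 37 C/5% CO2 compounds were added; plates stayed at 37 C for 40 h with serial luminescence reads.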

[2] = qHTS RealTime-Glo MT Cell Viability Assay in HepG2 cells - 8 hour (AID 1224873); further: nearly all actives have a fitted effect of over 55% in size
In short: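 Real-time viability: cells seeded at 600 per well together with NanoLuc and cell-permeant prosubstrate, compounds added after 5 h incubation. Luminescence tracked at 0, 8, 16, 24, 32 and 40 h of exposure.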

[3] = qHTS RealTime-Glo MT Cell Viability Assay in HEK293 cells - 40 hour (AID 1224874); conditions: RealTime-Glo luminescence; max response: stronger effect = lower value; further: nearly all actives have a fitted effect of over 50% in size
In short: (§1)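 Real-time viability in HEK293: signal arises when living cells convert a prosubstrate for NanoLuc in the medium, so luminescence tracks viable cell number. Compound (23 nL, DMSO) added 5 h post-seeding; kinetic reads at 0–40 h, 37 C.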

[4] = A CellTox Green Cytotoxicity Assay to monitor cytotoxicity in HEK293 cells - 24 hour (AID 1224875); further: series mostly up to about 77 µM; nearly all actives have a fitted effect of over 45% in size
In short: (§2)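 Cells (HEK293, 600/well) and dye reagent are dispensed together. After 5 h at 37 C, 23 nL compound is pinned in. Plates stay at 37 C for 40 h with fluorescence read at 0h, 8h, 16h, 24h, 32h and 40h.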

[5] = A CellTox Green Cytotoxicity Assay to monitor cytotoxicity in HepG2 cells - 16 hour (AID 1224876); further: nearly all actives have a fitted effect of over 45% in size
In short: (§3)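 Cells and non-lytic dye reagent are dispensed together (600 HepG2 cells/well) and incubated 5 h before DMSO compound transfer. Kinetic fluorescence is then recorded in the same wells during 40 h at 37 C.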

[6] = qHTS RealTime-Glo MT Cell Viability Assay in HepG2 cells - 32 hour (AID 1224877); further: nearly all actives have a fitted effect of over 55% in size
In short: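 qHTS, HepG2, 600 cells/well, RealTime-Glo (NanoLuc + prosubstrate) added with cells; 5 h preincubation; DMSO compound addition; 37 C; luminescence at 0/8/16/24/32/40 h.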

[7] = A CellTox Green Cytotoxicity Assay to monitor cytotoxicity in HepG2 cells - 24 hour (AID 1224878); further: nearly all actives have a fitted effect of over 45% in size
In short: as §3

[8] = A CellTox Green Cytotoxicity Assay to monitor cytotoxicity in HepG2 cells - 40 hour (AID 1224879); further: nearly all actives have a fitted effect of over 40% in size
In short: as §3

[9] = qHTS RealTime-Glo MT Cell Viability Assay in HEK293 cells - 0 hour (AID 1224880); further: top concentration of the series differs between compounds; nearly all actives have a fitted effect of over 45% in size
In short: as §1

[10] = A CellTox Green Cytotoxicity Assay to monitor cytotoxicity in HEK293 cells - 32 hour (AID 1224881); further: nearly all actives have a fitted effect of over 40% in size
In short: as §2
On the % scale 0 is the no-effect control and ±100 the full control effect.

CC/C=C\C/C=C\C/C=C\CCCCCCCC(=O)O
inactive: Potency [1] | Potency [2] | max response [3] -5.49% and 15.2% | Potency [4] | Potency [5] | Potency [6] | Potency [7] | Potency [8] | Potency [9] | Potency [10]

COC(=O)C(C)Oc1ccc(Oc2ncc(C(F)(F)F)cc2Cl)cc1 (stereo not drawn)
inactive: Potency [2] | max response [3] -25% | Potency [4] | Potency [5] | Potency [6] | Potency [7] | Potency [8] | Potency [9] | Potency [10]

CC(=O)Oc1ccc(C(c2ccc(OC(C)=O)cc2)c2ccccn2)cc1
inactive: Potency [1] | Potency [2] | max response [3] -20.4% | Potency [4] | Potency [5] | Potency [6] | Potency [7] | Potency [8] | Potency [10]

Cc1ccc(C(C)(C)C)cc1
inactive: Potency [1] | Potency [2] | max response [3] 0.538% | Potency [4] | Potency [5] | Potency [6] | Potency [7] | Potency [8] | Potency [9] | Potency [10]

CC(C)(Oc1ccc(Cl)cc1)C(=O)O
inactive: Potency [1] | Potency [2] | max response [3] 6.25% and 5.25% | Potency [4] | Potency [5] | Potency [6] | Potency [7] | Potency [8] | Potency [9] | Potency [10]
